# Measurements taken from PubChem BioAssay AID1224852 (National Center for Advancing Translational Sciences (NCATS), 2016).
# Results filed as inconclusive are left out. Calls of active or inactive are those of the source. The call rests on the fitted dose curve; in most records, active means well fitted curve in the direction sought with a large enough effect (not every such curve was filed as active); inconclusive means small, poorly fitted or top-dose-only effect, or effect the other way, or another doubt; inactive means no such curve, though single readings can be large or run the other way.
# Assay: Cell viability assay for measurement of the protective activity of small molecules against cell death caused by Zika virus infection in human neural progenitor cells (hNPCs)
# Conditions: hNPC ZIKV-induced death protection, ATP luminescence, 72 h; series mostly up to 46.1 µM
# Text: National Center for Advancing Translational Sciences [NCATS] Johns Hopkins University School of Medicine Florida State University Assay Overview: Zika virus infection causes cell death in certain cell types including human neural progenitor cells (hNPCs), astrocytes, and astrocytoma cell line (SNB-19). This cell viability assay measures the ATP content (level) in human neural progenitor cells (hNPCs) using a luminescence readout that is proportional to viable cell numbers. Decrease in the luminescence signal after Zika virus infection indicates the cell death caused by Zika virus. Small molecule inhibitors […] the decreased luminescence signal after Zika virus infection, indicating the protective effect of that small molecule on the cell death caused by Zika virus infection. This observed protective effect of small molecules against Zika virus induced cell death may result from inhibition of virus replication or cellular response to the virus infection.
# Assay Protocol Summary: The medium for hNPCs consists of DMEM/F12, N2 supplement (ThermoFisher, Cat.# 17502048), NEAA (ThermoFisher, Cat. # 11140050), 2 ug/ml heparin, 2 uM cyclopamine, and B27 (ThermoFisher, Cat. # 17504044). The ATP content assay kit (PerkinElmer, Cat.# 6016731) was used to determine cell viability. The reagent was reconstituted and prepared as described by the manufacturer. Cells were seeded in 384- or 1536-well assay plates and cultured at 37 C with 5% CO2 for 16 to 20 hours. The typical cell seeding density in the 1536-well plate assay is 350 cells/well in 3 ul medium for hNPCs in the tissue cultured treated/PDL coated plates. Compounds were added to cells and incubated for one hour before addition of ZIKV solution to cells (2 FFU/cell). After incubation at 37 C with 5% CO2 for 72 hours, the reagent mixture of the ATP content assay kit was added to each well, followed by incubation at room temperature for 10 minutes. The luminescence intensity of the assay plates was measured using a ViewLux plate reader (PerkinElmer). […] The percentage inhibitions of the decreased cell viability by small molecule inhibitors were then calculated.
row,SMILES,outcome
1,CC(C)[C@H]1C(=O)N[C@H](CO)Cc2c[nH]c3cccc(c23)N1C,inactive
2,O=S(=O)(CC1CS1)c1ccc(Oc2ccccc2)cc1 (stereo not drawn),inactive
3,COC1(CS(=O)c2ccccc2)CCN(CCc2c[nH]c3ccc(F)cc23)CC1 (stereo not drawn),inactive
4,S=C(SSC(=S)N1CCCCC1)N1CCCCC1,inactive
5,O=C(Nc1ccc(Br)cc1)c1cc(Br)cc(Br)c1O,inactive
6,CC(=C(CCOC(=O)C(C)C)SSC(CCOC(=O)C(C)C)=C(C)N(C=O)Cc1cnc(C)nc1N)N(C=O)Cc1cnc(C)nc1N,inactive
7,CC(O)CN1CCN(CC(=O)[O-])CCN(CC(=O)[O-])CCN(CC(=O)[O-])CC1.[Gd+3] (stereo not drawn),inactive
8,COP(=S)(OC)SCN1C(=O)c2ccccc2C1=O,inactive
9,COc1cccc2c1C(=O)c1c(O)c3c(c(O)c1C2=O)C[C@@](O)(C(=O)CO)CC3OC1CC(N2CCOC(OC)C2)C(O)C(C)O1 (stereo partly drawn),inactive
10,CC(C)[N+](C)(CCC(C(N)=O)(c1ccccc1)c1ccccc1)C(C)C,inactive
11,CC(C)N[C@@H]1CCn2c(=O)[nH]c3cccc(c32)[C@@H]1O,inactive
12,Cc1ccc([N+](=O)[O-])[c]2c1[O][Hg]2,inactive
13,CN1CC[C@@]2(C)c3cc(OC(=O)Nc4ccccc4)ccc3N(C)[C@@H]12,inactive
14,CN1CC(=O)N2C(Cc3c([nH]c4ccccc34)[C@H]2c2ccc3c(c2)OCO3)C1=O (stereo partly drawn),inactive
15,O=c1c2ccccc2[se]n1-c1ccccc1,inactive
16,Oc1ccc([C@H]2CNCc3c2ccc(O)c3O)cc1O,inactive
17,CC[n+]1c(-c2ccccc2)c2cc(N)ccc2c2ccc(N)cc21,inactive
18,O=C1C=CC[C@@H]2[C@H]3CCCN4CCC[C@@H](CN12)[C@@H]34,inactive
